Laboratory results reported in PubChem BioAssay AID720664 (National Center for Advancing Translational Sciences (NCATS), 2013).
Results filed as inconclusive are left out. A number with no mark means an inactive call. Calls of active or inactive are those of the source. Calls come from the whole dose curve; as a rule, active = well fitted inhibition curve with a large enough effect; inconclusive = small, poorly fitted or top-dose-only effect; inactive = flat fitted curve, though single readings scatter.

Each molecule was assayed against Galactokinase (Homo sapiens) (UniProt P51570) (assay: qHTS for Inhibitors of Human Galactokinase (GALK): SAR round 3). Settings: ADP detection luminescence, 1 h; series mostly up to 57.5 µM; activity change, negative = inhibition: at the top concentration.
Galactokinase (Homo sapiens), sequence (P51570 whole entry, looked up): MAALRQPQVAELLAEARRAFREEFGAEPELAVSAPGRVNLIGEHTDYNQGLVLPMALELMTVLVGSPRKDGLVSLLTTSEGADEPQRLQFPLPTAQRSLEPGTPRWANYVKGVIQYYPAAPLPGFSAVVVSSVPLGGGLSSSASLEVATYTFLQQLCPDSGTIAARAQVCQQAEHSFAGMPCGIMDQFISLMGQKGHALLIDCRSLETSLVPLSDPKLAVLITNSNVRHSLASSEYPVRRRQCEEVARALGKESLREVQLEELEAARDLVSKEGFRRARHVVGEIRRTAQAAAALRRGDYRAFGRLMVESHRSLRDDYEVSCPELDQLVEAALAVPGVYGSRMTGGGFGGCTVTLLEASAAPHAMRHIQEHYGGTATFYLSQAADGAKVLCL
How it was run: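 Cherry-picked actives were retested in quantitative dose format against 5 nM human galactokinase, using 100 µM galactose and 35 µM ATP at pH 8.0 (HEPES, MgCl2, NaCl). After 1 h at room temperature, product was quantified by luminescence.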
`CC1=C(C(=O)Nc2ccon2)C2(CCCC2)N=C(Nc2nc3ccccc3o2)N1` was tested, and the Potency was 17.2 µM (active).
For `CCC1CCC2(C1)N=C(Nc1nc3ccccc3o1)NC1=C2C(=O)CCC1` (centres undefined), the Potency was “inactive”.
With `O=C1CCCC2=C1C(c1[nH]ncc1Cl)NC(=NCc1ccncc1)N2` (centres undefined) the “activity change, negative = inhibition” value was -0.0488%.
With `Cc1nc(CN=C2NC3=C(C(=O)CCC3)C(c3[nH]ncc3Cl)N2)cs1` (centres undefined) the “activity change, negative = inhibition” value was -0.394%.
`O=C1CCCC2=C1C(c1ccc(Cl)cc1)N=C(Nc1nc3ccccc3o1)N2` (centres undefined) was tested, and the “activity change, negative = inhibition” value was -5.92%.
`N#CC1=C(Nc2nc3ccccc3o2)OC2=C(C(=O)CCC2)C1c1[nH]ncc1Cl` (centres undefined) was tested, and the “activity change, negative = inhibition” value was 1.8%.
In the case of `Cc1nc(C2=NC(c3ccccc3Cl)C3=C(CCCC3=O)N2)cs1` (centres undefined), the “activity change, negative = inhibition” value was 2.05%.
`CC(C)c1nc(Nc2nc3ccccc3o2)nc2c1CCCC2` was tested, and the “activity change, negative = inhibition” value was -2.24%.
With `O=C1CCCC2=C1C(c1cccnc1Cl)N=C(Nc1nc3ccccc3o1)N2` (centres undefined) the “activity change, negative = inhibition” value was -21.4%.
With `O=C1CCCC2=C1C(c1[nH]ncc1Cl)N=C(Nc1nc3cc(F)ccc3o1)N2` (centres undefined) the “activity change, negative = inhibition” value was 0.642%.
In the case of `O=C1CCCC2=C1C1(CCCC1)N=C(Nc1nc3cc(Cl)ccc3o1)N2`, the “activity change, negative = inhibition” value was -24.4%.
With `CC1=C(C(=O)Nc2ccc(Cl)cc2)C(c2ccccc2Br)N=C(Nc2nc3ccccc3o2)N1` (centres undefined) the “activity change, negative = inhibition” value was -19.1%.
In the case of `O=C1CCCC2=C1C(c1[nH]ncc1Cl)N=C(c1nc3ccccc3o1)N2` (centres undefined), the “activity change, negative = inhibition” value was 1.55%.
In the case of `O=C1CCCC2CC(Nc3nc4ccccc4o3)CC(c3ccccc3)C12` (centres undefined), the “activity change, negative = inhibition” value was -0.0792%.
With `O=C1CCCC2=C1C(c1cccc(F)c1)N=C(Nc1nc3ccccc3o1)N2` (centres undefined) the “activity change, negative = inhibition” value was -24.3%.
In the case of `O=C(Nc1nnc(S(=O)(=O)N2CCOCC2)s1)c1cccc(Br)c1`, the “activity change, negative = inhibition” value was -11.9%.
In the case of `O=C1CCCC2=C1C(c1[nH]ncc1Cl)N=C(Nc1ccn[nH]1)N2` (centres undefined), the “activity change, negative = inhibition” value was 3.24%.
In the case of `O=C1CCCC2=C1C1(CCCC1)N=C(Nc1nc3cc(-c4ccccc4)ccc3o1)N2`, the “activity change, negative = inhibition” value was -10.9%.
In the case of `O=C1CCCC2=C1C1(CCSC1)N=C(Nc1nc3ccccc3o1)N2` (centres undefined), the Potency was 19.3 µM (active).
`O=C1CCCC2=C1C(c1[nH]ncc1Cl)N=C(Nc1cccnc1)N2` (centres undefined) was tested, and the “activity change, negative = inhibition” value was 0.256%.
With `Cc1cccc(C2N=C(Nc3nc4ccccc4o3)NC3=C2C(=O)CCC3)c1` (centres undefined) the “activity change, negative = inhibition” value was -18%.
For `CC1=C(C(=O)N(C)c2ccccc2C)C(c2ccccc2Br)N=C(Nc2nc3ccccc3o2)N1` (centres undefined), the “activity change, negative = inhibition” value was -20.2%.
With `O=C1CCCC2=C1C(c1ccccc1Cl)N=C(c1ccccn1)N2` (centres undefined) the “activity change, negative = inhibition” value was -3.03%.
For `COc1cccc2nc(Nc3nc4ccccc4o3)nc(-c3ccccc3Cl)c12`, the “activity change, negative = inhibition” value was -7.85%.
With `CC1=C(C(=O)n2ccc3ccccc32)C(c2ccccc2Br)N=C(Nc2nc3ccccc3o2)N1` (centres undefined) the “activity change, negative = inhibition” value was -5.19%.
In the case of `O=C1CCCC2=C1C(c1[nH]ncc1Cl)N=C(Nc1nc3cc([S+](=O)([O-])N4CCOCC4)ccc3o1)N2` (centres undefined), the “activity change, negative = inhibition” value was -1.21%.
In the case of `O=C1CCCC2=C1[C@@]1(CCC(c3ccccc3)C1)N=C(Nc1nc3ccccc3o1)N2` (some centres undefined), the “activity change, negative = inhibition” value was 0.128%.
For `Cc1nc(Nc2nc3ccccc3o2)nc(-c2ccccc2Br)c1C(=O)NCc1ccccc1`, the “activity change, negative = inhibition” value was 2.91%.
With `O=C1CCCC2=C1C(c1[nH]ncc1Cl)N=C(Nc1nc3c(Cl)cccc3o1)N2` (centres undefined) the “activity change, negative = inhibition” value was -2.85%.
`CC1(C)N=C(Nc2nc3ccccc3o2)NC2=C1C(=O)CCC2` was tested, and the “activity change, negative = inhibition” value was -19.7%.
With `Cc1ccc2oc(NC3=NC(c4ccccc4Cl)C4=C(CCCC4=O)N3)nc2c1` (centres undefined) the Potency was 6.11 µM (active).
For `O=C1CCCC2=C1C(c1[nH]ncc1Cl)N=C(Nc1nccs1)N2` (centres undefined), the “activity change, negative = inhibition” value was 2%.
For `COc1ccccc1NC(=O)C1=C(C)NC(Nc2nc3ccccc3o2)=NC1c1ccccc1Br` (centres undefined), the “activity change, negative = inhibition” value was -19.2%.
In the case of `O=C1CCCC2=C1C(c1cccnc1)N=C(Nc1nc3ccccc3o1)N2` (centres undefined), the “activity change, negative = inhibition” value was -15.6%.
`CC1=C(C(=O)Nc2nc3ccccc3s2)C(c2nn(C)cc2Cl)N=C(Nc2nc3ccccc3o2)N1` (centres undefined) was tested, and the “activity change, negative = inhibition” value was -5.31%.
`COc1ccccc1C1N=C(Nc2nc3ccccc3o2)NC2=C1C(=O)CCC2` (centres undefined) was tested, and the “activity change, negative = inhibition” value was -17.2%.
In the case of `O=C1CCCC2=C1C(c1[nH]ncc1Cl)NC(=NCc1ccco1)N2` (centres undefined), the “activity change, negative = inhibition” value was -8.02%.
With `O=C1CCCC2=C1C(c1[nH]ncc1Cl)N=C(Nc1nc3ccccc3s1)N2` (centres undefined) the “activity change, negative = inhibition” value was -4.86%.
`O=C1CCCC2=C1C(c1cccc(Cl)c1)N=C(Nc1nc3ccccc3o1)N2` (centres undefined) was tested, and the “activity change, negative = inhibition” value was -2.3%.
